Assay outcomes as filed in PubChem BioAssay.
D2 ag-1 – HTS Assay for Allosteric Agonists of the Human D2 Dopamine Receptor: Primary Screen for Agonists. D(2) dopamine receptor (Homo sapiens), P14416. HEK293 T-REx D2 cells, calcium flux agonist mode. activation, % at 2 µM. 340,000 compounds, 0.53% hits. AID 485358, 2010;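 active = activation over 3 SD above normal in the single-dose calcium agonist read, cut at about 30% in these data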; also: 0% is about no effect
Target sequence (P14416 whole entry, looked up): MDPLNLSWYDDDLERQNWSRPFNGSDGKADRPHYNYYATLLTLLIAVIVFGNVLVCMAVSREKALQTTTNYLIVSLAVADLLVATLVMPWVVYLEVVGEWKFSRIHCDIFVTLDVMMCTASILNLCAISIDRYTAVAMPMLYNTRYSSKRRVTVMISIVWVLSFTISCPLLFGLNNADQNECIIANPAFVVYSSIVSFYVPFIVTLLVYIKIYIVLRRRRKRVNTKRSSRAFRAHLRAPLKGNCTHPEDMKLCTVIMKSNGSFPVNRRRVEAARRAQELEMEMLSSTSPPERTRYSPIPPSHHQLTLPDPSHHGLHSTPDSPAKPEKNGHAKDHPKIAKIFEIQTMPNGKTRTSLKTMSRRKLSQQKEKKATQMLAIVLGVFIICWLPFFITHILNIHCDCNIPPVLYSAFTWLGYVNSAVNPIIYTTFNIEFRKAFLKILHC
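Agonism scored from kinetic calcium signal (1 read/sec, 180 s) following compound pin transfer, after a 10 s baseline. Cells: HEK293 Trex line expressing inducible D2 receptor coupled to calcium, dye-loaded after overnight culture at 30 C.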
D2 PAM-1 – HTS Assay for Positive Allosteric Modulators of the Human D2 Dopamine Receptor: Primary Screen for Potentiators; D(2) dopamine receptor (Homo sapiens), P14416; HEK293 T-REx D2, calcium flux, EC20 dopamine potentiation; potentiation, % at 10 µM; 340,000 compounds, 0.34% hits; AID 485347, 2010;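 active = potentiation over 3 SD above the plate norm, cut at about 30% in these data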; also: 0% is about no effect
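Using a no-wash calcium dye in inducible, force-coupled HEK293 Trex cells expressing D2, we tracked fluorescence each second for 180 s after compound, then for 180 s after EC20 dopamine to detect augmented signalling.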
D2 ag-2 – Beta-Arrestin HTS for Positive Allosteric Modulators of the Human D2 Dopamine Receptor: Agonists; D(2) dopamine receptor (Homo sapiens), P14416; DiscoveRx PathHunter D2 beta-arrestin, luminescence, 90 min; 100% = 57 uM dopamine signal; AID 624465, 2012; activation, % (no concentration beside the values); 360,000 compounds, 0.084% hits; in the data active = activation above about 40%; inconclusive = between about 15% and that limit
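DiscoveRx PathHunter D2 beta-arrestin cells (2,100/well) attached overnight, then compound-stimulated 90 min at 37 C in HBSS/10 mM HEPES/0.1% Tween-20 buffer; beta-galactosidase complementation read by luminescence after 1 h at ambient temperature. Dopamine 57 uM final (EC100) as control.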
D2 antag – HTS Assay for Allosteric Antagonists of the Human D2 Dopamine Receptor: Primary Screen for Antagonists; D(2) dopamine receptor (Homo sapiens), P14416; HEK293 TREx D2 cells, calcium flux, dopamine EC80; inhibition, % at 10 µM; 340,000 compounds, 2% hits; AID 485344, 2010; in the data active = inhibition above about 30%; inactive = below that, where a call was filed; also: 0% is about no effect
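Tetracycline-induced HEK293 T-REx cells expressing D2 force-coupled to calcium signalling were dye-loaded, exposed to compound for 180 s, then challenged with an EC80 of dopamine; calcium flux was followed kinetically for a further 180 s.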
D2 PAM-2 – Beta-Arrestin HTS for Positive Allosteric Modulators of the Human D2 Dopamine Receptor: Potentiators | potentiation, % (no concentration beside the values) | D(2) dopamine receptor (Homo sapiens), P14416 | DiscoveRx D2 beta-arrestin cells, luminescence, 90 min; 100% = 57 uM dopamine signal | 360,000 compounds, 0.23% hits; in the data active = potentiation above about 50%; inconclusive = mostly about 30% to 49%
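D2 cells co-treated with compound plus 50 nM dopamine (EC20) for 90 min at 37 deg C to detect potentiation. Beta-arrestin recruitment was read as enzyme-fragment luminescence after 1 h at ambient temperature. Full response was set by 57 uM dopamine.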
* marks the source's active call; other numbers are inactive results; ? = inconclusive; . = no result given. Shown are actives, neighbours in structure and some others; about 2.4% of the full set was active somewhere.

SMILES	D2 ag-1	D2 PAM-1	D2 ag-2	D2 antag	D2 PAM-2
COc1ccc(-c2cc(C)no2)cc1S(=O)(=O)N1CCN(c2ccc(C(C)=O)cc2)CC1	0	0	.	.	.
O=C(c1cc2c(s1)CCCC2)N1CCN(Cc2ccc3c(c2)OCO3)CC1	0	-21	-3	75*	-39
O=c1c2ccsc2ncn1Cc1ccc(Cl)cc1	1	3	-8	38*	-2
COCCNC(=S)N/N=C(\C)c1ccc(C)c([N+](=O)[O-])c1	-2	-2	2	32*	-6
Cc1cccc2sc(NC(=O)C3CCCO3)nc12 (stereo unspecified)	0	-4	-1	32*	-4
CC(=O)Nc1cccc(-c2ccnc3c2CC(C)(C(=O)Nc2cccc(OC(F)(F)F)c2)O3)c1 (stereo unspecified)	.	.	2	.	-1
COc1ccc(-c2cc3c(=O)n(CC(=O)NCCCN4CCC(Cc5ccccc5)CC4)ncn3n2)cc1	0	-26	-5	89*	-56
O=C(O)CCCn1cc(NC(=O)COc2ccc([N+](=O)[O-])cc2)cn1	0	31*	-1	-6	-1
Cc1ccc(C(=O)NCCn2cc(SCC(=O)Nc3cc(C)on3)c3ccccc32)cc1	-1	-26	4	32*	1
Fc1ccc(-c2nnc(CN3CCN(c4ccccn4)CC3)o2)cc1	.	-23	.	.	.
CCC(=O)Nc1nc2ccc(NC(=O)c3cc(OC)c(OC)c(OC)c3)cc2s1	-1	31*	-1	25	8
CCc1nc2ccc(C(=O)N3CCN(S(=O)(=O)CC)CC3)cn2c1N(CC)C(=O)NCCc1ccccc1	.	.	-3	.	1
Cn1c(NCCCCO)nc2c1c(=O)n(Cc1ccc(Cl)cc1)c(=O)n2C	0	-8	.	.	.
CCOc1ccc(C(=O)Nc2ccccc2NC(C)=O)cc1OCC	-2	-37	0	103*	-9
CCOC(=O)c1c(NC(C)=O)sc2c(O)c(Br)cc(Br)c12	0	7	2	36*	13
CCN1/C(=C/c2ccc3cc(C)ccc3[n+]2CC)Sc2cc(C)ccc21	15	6	-5	35*	-1
Cc1ccc(C(=O)Nc2c(C)cc(-c3ccccc3)oc2=O)cc1	0	-6	-4	31*	-8
CCOC(=O)C1CCN(Cc2ccc(OC)cc2OC)CC1	-1	12	0	23	-15
CCCCn1c(CNC(=O)C23CC4CC(CC(C4)C2)C3)nnc1SCC(=O)Nc1ccccc1	0	0	.	.	.
Cc1ccc(NC(=O)N2CCN(c3nnc(C)c4c(C)n(-c5ccccc5)nc34)CC2)cc1Cl	2	-1	.	.	.
Cc1[nH]c2ccccc2c1/C=N/Nc1ccc([N+](=O)[O-])cc1	22	-2	-12	20	-17
CCOc1ccccc1C(=O)Nc1cccc2ccc(C)nc12	-1	-5	.	.	.
Cc1ccccc1OCCN1CCC(Cc2ccccc2)CC1	0	-27	-3	46*	-20
CC(C)=CCN1CCN(Cc2cccn2-c2ccccn2)CC1CCO (stereo unspecified)	-2	-5	-6	99*	-6
O=C(c1ccco1)N1CCN=C1SCc1ccccc1Cl	1	-3	-1	-30	-7
SMILES	D2 ag-1	D2 PAM-1	D2 ag-2	D2 antag	D2 PAM-2
CS(=O)(=O)N(CC(=O)Nc1ccc2c(c1)OCCO2)c1ccc2c(c1)OCO2	-2	48*	-4	-8	-13
O=c1c(Cl)nc2cc(Cl)ccc2n1CCNc1ncc(C(F)(F)F)cc1Cl	0	47*	-2	1	18
Cc1cccc(C)c1NC(=O)C(=O)NCC1CCCN1S(=O)(=O)c1ccccc1 (stereo unspecified)	1	-1	-3	15	-2
CCN(Cc1ccccc1)C(=O)C1CCN(Cc2ccc(SC)cc2)CC1	0	-7	4	81*	-22
O=C(NC1CCN(Cc2ccc3ccccc3c2)CC1)c1ccccc1	-2	-23	-3	51*	-34
Cc1ccc(-n2c(SCC(=O)Nc3ccc4c(c3)OCO4)nc3c([nH]c4ccccc43)c2=O)cc1	0	3	.	.	.
COc1ccc(-c2c3c(=O)n(C)c(=O)n(C)c3cn2-c2cccc(N)c2)cc1	3	11	.	.	.
CCn1cnc2c(cnn2-c2ccccc2)c1=O	-1	-9	0	26	-3
Cc1cc2oc(=O)cc(CN3CCCCCCC3)c2cc1Cl	.	.	-1	.	-4
Cc1nn(C)c2c1c(C(F)(F)F)cc(=O)n2CC(=O)N1CCCCC1C (stereo unspecified)	0	-5	.	.	.
COc1cc(NS(=O)(=O)c2ccc(NC(=O)/C(=C\c3ccccc3OC)NC(=O)c3ccccc3)cc2)nc(OC)n1	0	1	0	32*	2
Cc1nc2ccccn2c(=O)c1CCN1CCC(C(=O)c2ccc(F)cc2)CC1	-1	-28	-7	95*	-25
COc1ccc(C)cc1NC(=O)CNC(c1ccccc1)c1ccc(C)cc1 (stereo unspecified)	1	0	0	-5	-11
Cc1cc(S(=O)(=O)Nc2ccc(C(=O)NCCN3CCOCC3)cc2)ccc1F	.	.	-3	.	-12
C=CCn1c(SCc2cc(=O)n3cc(C)ccc3n2)nnc1-c1ccc(F)cc1	-1	1	3	10	1
COc1ccccc1/C(C)=N/NC(=S)NCc1ccccc1	0	-5	-1	-3	-7
O=C(C1CCN(CCCc2ccccc2)CC1)N(CCc1ccccc1)Cc1ccccc1	5	-23	0	39*	-20
COCCCNS(=O)(=O)c1ccc2c(c1)OCCO2	0	3	-2	34*	-5
Cc1nn(C)c2c1c(-c1ccccc1)cc(=O)n2Cc1ccc(Cl)cc1	0	4	.	.	.
CC1Cc2ccccc2N1C(=O)Cn1cc([N+](=O)[O-])cn1 (stereo unspecified)	0	-1	-3	39*	-4
COc1cc2[nH]c(C(=O)NCC3CCCO3)cc2c(OC)c1OC (stereo unspecified)	0	-24	-1	55*	-24
COC(=O)c1ccc(NC(=S)NCCC2=CCCCC2)cc1	0	-16	-1	55*	-19
Cc1ccc(Sc2ccc(CN3CCCC3)cc2[N+](=O)[O-])cc1	1	-15	1	36*	-12
